# About 83,000 compounds went through this panel and 20% of them were active in at least one assay; those are over-represented in the sample as a whole.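 Assay: single dose, 48 h. Readout: percent growth (0 = no net growth; negative = cell death). Active: <10.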 A number with no mark means an inactive call. The source made the active and inactive calls.
# Test system: HL-60(TB) leukemia
# Experiment: NCI-60 one-dose screen, 48 h (100 = growth as untreated, 0 = no growth, -100 = all killed)
# Settings: 10 µM unless noted
row,Structure (SMILES),growth
1,COc1ncc(-c2ccc3nccc(-c4ccnnc4)c3c2)cc1NS(=O)(=O)c1ccc(F)cc1F,-13.8% (active)
2,COC(c1ccccc1)(c1ccccc1)c1ccccc1,111%
3,ClC1=C(Cl)C(=C2C(Cl)=C(Cl)C(Cl)=C2Cl)C(Cl)=C1Cl,77.7%
4,C/C(O)=C(\C=N\C(N)=S)C(=O)Nc1ccccc1,105%
5,O=C(CCCSc1nc(-c2ccccc2)cc(-c2ccc(Cl)cc2)n1)NO,-15.8% (active)
6,Cn1c2ccccc2c2c3c(c4c5ccccc5n(CCCCCC#N)c4c21)C(=O)N(O)C3=O,-22.3% (active)
7,Nc1nc(NC2CC2)c2ncn(C3C=CC(CO)C3)c2n1 (stereo not given),86.6%
8,O=C(O)c1cn(C2CC2)c2cc(N3CCN(C(=O)N4CCOCC4)CC3)c(F)cc2c1=O,90.3%
9,S=C(SSC(=S)N(c1ccccc1)c1ccccc1)N(c1ccccc1)c1ccccc1,85.1%
10,C=C1CCC2C3(C)COC(c4ccc(NC(C)=O)cc4)OC3CCC2(C)C1C/C=C1/C(=O)OCC1O (stereo not given),32.8%
11,CCn1cc(C(=O)O)c(=O)c2cc(F)c(N3CCN(S(=O)(=O)c4cccc5ccccc45)CC3)cc21,-46.2% (active)
12,c1csc(-c2cnc3nonc3n2)c1,1.96% (active)
13,CN(C)/C=C1\SC(=Nc2ccc(Cl)cc2)NC1=O,99.5%
14,COc1ccc(C/C(C)=C(\c2ccc(Cl)cc2)c2ccc(OCCN3CCCCC3)cc2)cc1,91.8%
15,COc1ccc(/C(C)=C(\c2ccc(Cl)cc2)c2ccc(OCCN(C)C)cc2)cc1F,58.2%
16,COC(=O)[C@H](Cc1cn(C)cn1)NC(=O)[C@H](C)NC(=O)Nc1cc(C(F)(F)F)cc(C(F)(F)F)c1,-70.4% [100 µM] (active)
17,C=C1CC/C=C(\C)C(=O)C[C@@H]2[C@@H]1CC2(C)C,105%
18,CC1=CNNc2c3ncnc-3ncn21,99.8%
19,COc1ccc(-c2cc(C(=O)N3N=C(c4ccc(N)cc4)CC3c3ccc(OC)cc3)c3cc(OC)ccc3n2)cc1 (stereo not given),-7.72% (active)
20,O=C1CC[C@H](c2ccc(O)c3c2C(=O)[C@@H]2O[C@@H]2C3=O)c2cccc(O)c21,-20.5% (active)
21,CCC1C[N+]2=C(c3cc(OC)c(OC)cc3CC2)c2c1cc1n2CCc2cc(OC)c(OC)cc2-1 (stereo not given),8.26% (active)
22,CCCCCCCC/C=C/CCCCCCCCC1=NCCN1CCO,8.59% (active)
23,O=C(/C=C/c1ccco1)Nc1ncc(Cc2ccc(F)cc2)s1,-41.6% (active)
24,COc1ccc(C/C(C)=C(/c2ccc(OCCN3CCCCCC3)cc2)c2ccc(OC(=O)NCc3ccccc3)cc2)cc1,45%
25,CC(C)/C=N/NC(N)=S,104%

# Reference: PubChem BioAssay (NCI)
